# HCV inhibitor: qHTS Assay for Inhibitors of Hepatitis C Virus (HCV). Potency, µM (titrated, usually from 41.8 µM), for inactives: at the highest dose activity change, negative = inhibition, actives largely listed as inhibitors. Huh7.5.1 HCVcc-Cre infection, luciferase reporter, 44 h. AID 651820, 2012. 3.4% of 340,000 active; active means well fitted inhibition curve with a large enough effect; inconclusive means small, poorly fitted or top-dose-only effect, or another doubt; inactive means no such curve, though single readings can be large or run the other way
#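 Cells seeded at 1,000/well and cultured 4 h, then compounds added followed by HCVcc-Cre virus (~0.5 moi). After 44 h further culture, luciferase substrate was added, plates held 15 min at room temperature, and luminescence read for 15 sec.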
# VACV Venus inh: qHTS for Stage-Specific Inhibitors of Vaccinia Orthopoxvirus: Venus Reporter Primary qHTS; AID 720580, 2013; 0.46% of 330,000 active; Potency, µM (top dose mostly 36.5 µM), without a hit: at the highest dose activity change, negative = inhibition, hits mostly inhibitors; Vaccinia virus Venus reporter expression, fluorescence; calls by dose curve; tested in A549 cells; further: nearly all actives have a fitted effect of over 30% in size
# Vaccinia mCherry: qHTS for Stage-Specific Inhibitors of Vaccinia Orthopoxvirus: mCherry Reporter Primary qHTS; Vaccinia virus mCherry reporter infection, fluorescence; Potency, µM (series often up to 36.5 µM), for the others: at the highest dose activity change, negative = inhibition, hits mostly inhibitors; 0.63% of 310,000 active; AID 720579, 2013; calls by dose curve; tested in A549 cells; further: nearly all actives have a fitted effect of over 35% in size
# Numbers without * were called inactive; i = inactive; ? = inconclusive; . = not tested or not shown; [ ] = another dose, or the depositor's remark. In the library only some 3.3% were active in any assay of this set; here they are far more common. On the % scale 0 is the no-effect control and ±100 the full control effect; potency means the concentration at half of the fitted maximal effect.
SMILES,HCV inhibitor,VACV Venus inh,Vaccinia mCherry
CC(=O)N(C)c1ccc(C(O)(C(F)(F)F)C(F)(F)F)cc1,14%,-13%,0%
COc1cccc(-c2nc(CS(=O)(=O)CC(=O)N3CCN(c4ccccc4)CC3)c(C)o2)c1,.,-16%,-23%
COc1cccc(-c2nc(NCc3cccnc3)c3ccccc3n2)c1O,?,-28%,-13%
Cn1c(=O)oc2cc(S(=O)(=O)N3CCC(C(=O)N4CCN(c5ccccc5F)CC4)CC3)ccc21,.,-15%,-19%
COc1cc(-c2nnc3sc(C4CCCCC4)nn23)cc(OC)c1OC,?,5.6µM*,?
Cc1cc(Br)c2[nH]c3c(c2c1)CCCC3=O,10µM*,?,.
CCc1cc(=O)n2[nH]c(-c3ccccc3)c(-c3ccccc3)c2n1,-22%,?,-2%
COC(=O)CCC(=O)OC1(C)C(=O)C=C2C=C(C3CC3)N(Cc3ccc(OC)cc3)C=C2C1=O (stereo not drawn),3.5µM*,3%,-5%
Cc1noc(C)c1C(=O)Nc1cc(Cl)ccc1N1CCOCC1,10µM*,.,.
Cc1ccc2[nH]cc(C(c3ccccc3)c3cccs3)c2c1 (stereo not drawn),.,-6%[7.34 µM],-3%[7.34 µM]
CC(=O)c1cccc(Nc2nc(-c3ccccc3)cs2)c1,2.5µM*,?,-30%
CN(C)CCNc1oc(COc2ccc(-c3ccccc3)cc2)nc1C#N,10µM*,-25%,-18%
O=C(O)c1cccc(Cn2c(Cl)c(/C=N/NC(=O)c3cc4ccccc4cc3O)sc2=O)c1,-6%,.,.
O=C(Nc1nc(-c2ccco2)c(-c2ccco2)s1)c1ccc(F)cc1F,?,-2%,i
COc1ccc(CNc2nc(C)c([N+](=O)[O-])c(C)c2C#N)cc1,-4%,-11%,i
CC(=O)Nc1ccc(NC(=O)c2cccc3c2-c2ccccc2C3=O)cc1,-13%,-3%,-10%
CCn1nnnc1-c1ccc(OC)c(S(=O)(=O)Nc2ccccc2OC)c1,.,-10%,-13%
Cc1ccc2c(c1)c1c(n2C)C(=O)CCC1,4µM*,-12%,-8%
CC1(C(=O)NCc2cccs2)CCN1C(=O)Cc1ccc(Cl)cc1Cl (stereo not drawn),.,2%,i
CN(C)CC/C=C1/c2ccccc2Sc2ccc(Cl)cc21,14µM*,?,-12%
Cc1cccc(NC(=S)N/N=C/c2c[nH]c3ccccc23)c1,10µM*,?,?
COc1cccc(CCNC(=O)c2cc(COc3ccc(C)c(C)c3)on2)c1OC,.,-18%,i
Cc1cc(C)[n+](C)c2ccccc12,.,-10%,4%
COc1ccc(C)cc1NC(=O)Cc1csc(NC(=O)Nc2ccccc2OC)n1,.,-24%,-6%
Cc1ccccc1CNC(=O)c1ccc(Cn2c(SCc3cccc(F)c3)nc3cccnc32)cc1,.,-17%,-18%
SMILES,HCV inhibitor,VACV Venus inh,Vaccinia mCherry
COc1ccc(NC(=O)CSC2=Nc3ccccc3C3=NC(CC(=O)NCc4ccc5c(c4)OCO5)C(=O)N23)cc1 (stereo not drawn),.,-6%,-3%
CCN(CC)S(=O)(=O)c1cccc(NC(=O)c2cc3ccccc3o2)c1,10µM*,-14%,-13%
Cc1ccc2c(c1)CCC2=O,.,-14%,i
CCn1c2ccccc2c2cc(CNCc3ccc(OC)cc3OC)ccc21,13µM*,.,.
COCCN1CC(O)=C(c2nc3ccccc3c(=O)[nH]2)C1=N,14%,-16%,.
O=c1c2cnn(-c3ccccc3)c2nc(-c2ccco2)n1-c1ccccc1,13µM*,.,.
CSc1nnc(NC(=O)c2nc(S(=O)(=O)Cc3ccccc3F)ncc2Cl)s1,?,-6%,i
C=CCOC(=O)C1=C(C)NC(SCC(=O)Nc2ccc(C)c(Cl)c2)=C(C#N)C1c1ccco1 (stereo not drawn),6.3µM*,?,?
CCCn1nc(NC(C)=O)c2cc3cccc(C)c3nc21,11µM*,.,.
O=C(/C=C/c1ccccc1)N1CCN(Cc2cc(=O)n3nc(-c4ccccc4Cl)sc3n2)CC1,.,-29%,?
COc1ccc(/C(N)=N/OC(=O)c2ccc3c(c2)OCO3)cc1OC,8.9µM*,-23%,-12%
CCOc1ccccc1NC(=O)N1CCN(C)c2ncccc21,.,-8%,-3%

# Screens as filed in PubChem BioAssay.
